Our source for the binding response (% of control) values is PubChem BioAssay AID1529 (NMMLSC, 2009).

About 4,200 (1.4%) of roughly 290,000 compounds were called active.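 How the source made its calls: active means binding response more than 3 SD above or below the average of its plate-row segment, actives on both sides; inconclusive means wells at one plate position flagged as instrument error; inactive means the rest.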 Many of the other results were omitted from the sample, so actives are more common in it than they were.

Chain of Mitogen-activated protein kinase kinase kinase 3 (Homo sapiens) (Q99759 whole entry, looked up): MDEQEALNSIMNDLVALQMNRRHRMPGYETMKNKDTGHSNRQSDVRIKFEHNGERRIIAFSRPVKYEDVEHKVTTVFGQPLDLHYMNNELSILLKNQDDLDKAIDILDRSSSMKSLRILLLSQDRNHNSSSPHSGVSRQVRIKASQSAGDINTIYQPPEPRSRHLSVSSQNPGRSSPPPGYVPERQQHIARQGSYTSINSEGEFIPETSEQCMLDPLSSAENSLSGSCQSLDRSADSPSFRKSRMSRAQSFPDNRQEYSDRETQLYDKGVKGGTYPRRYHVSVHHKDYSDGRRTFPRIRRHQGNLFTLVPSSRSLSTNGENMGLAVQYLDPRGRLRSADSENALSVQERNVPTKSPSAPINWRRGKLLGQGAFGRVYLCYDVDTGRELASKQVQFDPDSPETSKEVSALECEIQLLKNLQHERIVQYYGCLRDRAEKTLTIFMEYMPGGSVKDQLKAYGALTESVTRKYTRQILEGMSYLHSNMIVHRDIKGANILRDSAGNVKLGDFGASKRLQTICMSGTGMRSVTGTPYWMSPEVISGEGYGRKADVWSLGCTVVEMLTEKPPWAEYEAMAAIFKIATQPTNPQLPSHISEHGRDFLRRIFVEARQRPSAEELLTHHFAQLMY

This assay addresses Mitogen-activated protein kinase kinase kinase 3 (Homo sapiens) (UniProt Q99759). Description: compounds raising or lowering MEK5 association with MEKK3 PB1 – biochemical, wildtype MEKK3, multiplex bead flow cytometry, Alexa488-MEK5, primary screen (AID 1529).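 Further: Alexa488 bead fluorescence after subtracting the streptavidin-only scavenger bead signal.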 As to conditions: bead-based flow cytometry, Alexa488-MEK5 binding to MEKK3; at 10 µM; actives lie on both sides; 0 = blocked by unlabeled MEK5, 100 = vehicle. (In general: A flow cytometer gives signals particle by particle.)
With `C#CCOCCOCCOCCNc1nc(N2CCN(C(=O)C([C@@H](C)CC)n3cc(C(N)COC(=O)C(F)(F)F)nn3)CC2)nc(N2CCN(C(=O)[C@H](CCCCN)n3cc(C(N)CC(C)C)nn3)CC2)n1` (some centres undefined), the binding response (% of control) is 120% (inactive). For `CCOC(=O)C1CCN(C(=O)CN2C(=O)c3cccnc3Oc3ccc(C)cc32)CC1` the value was 103% (inactive); for `CC(C)(C)NC(=O)Cn1cnc([N+](=O)[O-])n1`, 1% [inhibitor] (active). To `COC(=O)c1cccc(N(C(=O)CNC(=O)c2cccs2)C(C(=O)NCC2CCCO2)c2ccc(OC)c(OC)c2)c1` (centres undefined) belongs 100% (inactive).

Consider `O=C(Oc1ccc(Br)cc1)c1cccnc1`, for which the binding response (% of control) was 101% (inactive).

`COc1cccc(/C(C)=N/Nc2ncc(Cl)cc2Cl)c1`: the binding response (% of control) was 135% (active).

Turning to `Cc1cc(=O)[nH]c(SCc2cc(Cl)ccc2OC(F)F)n1`, the binding response (% of control) is 103% (inactive). For the compound `O=C(CCN1CCN(C/C=C/c2ccccc2)CC1)Nc1ccccc1Cl`, the binding response (% of control) was 104% (inactive). For `COc1cccc(OC)c1C(=O)Nc1ccc2c(c1)n(C)c(=O)n2C` the value was 109% (inactive); for `CCOc1ccc(CN2CCNC(=O)C2CC(=O)NCCCC2CCCC2)cc1` (centres undefined), 102% (inactive); for `Cc1ccc(SCC(=O)Nc2ncc(C)s2)cc1`, 100% (inactive). For `CS(=O)(=O)N(CC(=O)N1CCOCC1)c1cccc(Cl)c1Cl` the value was 102% (inactive). To `OCCNc1nc(Nc2ccc(Cl)c(Cl)c2)nc2ccccc12` belongs 111% (inactive); to `COc1ccc(N(CC(=O)NC(C)(C)C)C(=O)c2ccco2)cc1`, 98% (inactive).

Regarding `CC1(OC(=O)C2CCCC2)C(=O)C=C2C=C(c3ccc(C#N)cc3)OC=C2C1=O` (centres undefined), the binding response (% of control) was 94% (inactive). For `COC(=O)c1c(NC(=O)CCCC(=O)O)sc2c1CCCCC2`, the binding response (% of control) is 99% (inactive). In the case of `CCOC(=O)c1c(Cc2ccc(Cl)cc2)c[nH]c1C`, the binding response (% of control) was 136% (active). To `CC(C)(C)NC(=O)/C(=C/c1cccnc1)NC(=O)c1ccco1` belongs 101% (inactive); to `COc1ccc(-c2[nH]ncc2CN(C)Cc2cccnc2)c(F)c1`, 108% (inactive). Turning to `COc1cccc(/C=N\NC(=O)C2=NNC(=O)C2C)c1O` (centres undefined), the binding response (% of control) was 128% (active). To `Clc1cccc(Cl)c1OCCOCCNCc1ccccc1` belongs 102% (inactive).

Regarding `COc1cc(/C=N/NC(=O)Cc2ccccc2)cc(OC)c1OC`, the binding response (% of control) was 98% (inactive). For `CC(=O)c1ccc(NC(=S)NC(=O)CC(C)C)cc1` the value was 104% (inactive).

For the compound `CCC/C(O)=C1\C(=O)CC(C)(C)CC1=Nc1ccccc1OC`, the binding response (% of control) was 102% (inactive). Take `CCCc1ccc(OCCNC(=O)c2ccco2)cc1`: the binding response (% of control) was 101% (inactive). Turning to `COc1cccc(NC(=O)CN(C)C(=O)Cc2ccc(Cl)cc2Cl)c1`, the binding response (% of control) was 106% (inactive). In the case of `O=C(N/N=C/c1ccccc1O)/C(=C/c1ccccc1)CCO`, the binding response (% of control) is 108% (inactive). To `Cc1ccccc1CCN(CC(=O)NC1CCCCC1)C(=O)c1csnn1` belongs 142% (active); to `CC1=CC(=C(C#N)c2nc3ccccc3s2)C=C(C)N1c1ccc(F)cc1F`, 104% (inactive); to `COc1ccc(C(=O)NCC(=O)N/N=C/c2ccc([N+](=O)[O-])s2)cc1OC`, 102% (inactive).

Turning to `CCOC(=O)c1ccc(NC(=O)CNC(=O)c2ccco2)cc1`, the binding response (% of control) was 108% (inactive). Consider `COc1cc2c(C(=O)N(C)c3cc(Cl)ccc3OC)cn(C)c(=O)c2cc1OC`, for which the binding response (% of control) was 102% (inactive). Turning to `COc1ccc(CCNS(=O)(=O)c2cccc([N+](=O)[O-])c2)cc1`, the binding response (% of control) was 111% (inactive). For `CC1CCN(C2=NC(=O)/C(=C/c3ccc(O)cc3)S2)CC1` the value was 100% (inactive); for `CCOC(=O)C1CCN(c2ccc(C(=O)O)cc2[N+](=O)[O-])CC1`, 103% (inactive). Take `CCOC(=O)C[C@H]1c2ccc(C(F)(F)F)cc2S(=O)(=O)N1c1ccccc1`: the binding response (% of control) is 95% (inactive). For `COc1ccccc1C(=O)Nn1c(-c2cccs2)nc2ccccc2c1=O`, the binding response (% of control) is 111% (inactive). Take `CCN1/C(=C/c2ccc3ccc(C)cc3[n+]2CC)Sc2ccccc21`: the binding response (% of control) was 95% (inactive).

In the case of `COc1ccccc1CCNS(=O)(=O)c1cn(C)nc1C`, the binding response (% of control) is 104% (inactive). With `C=CCOc1ccc(/C=C2/C(=O)ON=C2C)cc1OCC`, the binding response (% of control) was 104% (inactive).

For the compound `COC(=O)c1c(NC(=O)c2ccccc2F)sc2c1C(C(=O)OC)CC2` (centres undefined), the binding response (% of control) is 98% (inactive). On to `Cc1cc(C)cc(N(CC(=O)N2CC=C(c3ccccc3)CC2)S(=O)(=O)c2c(C)noc2C)c1`, for which the binding response (% of control) was 112% (inactive). To `CCOC(=O)c1ccc(NC(=S)Nc2cc(C)cc(C)n2)cc1` belongs 77% (inactive). For `COc1nnc(-c2ccc(C)c(S(=O)(=O)N(C)C)c2)c2ccccc12` the value was 101% (inactive). To `CCn1c(SCC(=O)NC2=NCCS2)nnc1C(C)NC(=O)c1ccccc1F` (centres undefined) belongs 95% (inactive); to `C=CCN(CC=C)S(=O)(=O)c1ccc(C(=O)Nc2nc3c(s2)CCc2ccccc2-3)cc1`, 100% (inactive). Take `CCOC(=O)CSc1nnc(NC(=O)C2CC(=O)N(c3ccc(F)cc3)C2)s1` (centres undefined): the binding response (% of control) was 102% (inactive). For `COc1ccc(S(=O)(=O)N2CCN(C(=O)N(C)C)C2C)cc1` (centres undefined) the value was 102% (inactive). For `Cc1ccc(CNC(=O)Cn2c(=O)c3sccc3n(Cc3cccc([N+](=O)[O-])c3)c2=O)cc1` the value was 141% (active); for `O=C(NC(=S)Nc1ccc(Cl)cc1Cl)C1CC1`, 100% (inactive); for `COc1ccc2[nH]c(=O)c(CN(Cc3cccnc3)S(=O)(=O)c3ccccc3F)cc2c1`, 100% (inactive). To `O=C(O)CC(Cc1ccccc1)C(=O)Nc1ccc([N+](=O)[O-])cc1` (centres undefined) belongs 128% (active); to `Cc1ccccc1OCC(=O)Nc1ccc(S(=O)(=O)N2CCOCC2)cc1`, 95% (inactive). As to `COc1ccccc1CNC(=O)c1ccc(N(C)S(=O)(=O)c2ccc(C)cc2)cc1`, the binding response (% of control) was 96% (inactive). In the case of `O=C(CN(C(=O)c1csnn1)c1ccc(Br)cc1)NC1CCCC1`, the binding response (% of control) is 101% (inactive).

Take `O=C(Cc1c(F)cccc1Cl)N1CCN(C(=O)c2ccco2)CC1`: the binding response (% of control) is 103% (inactive).

`COc1ccc2nc(Nc3nc(-c4cc5ccccc5oc4=O)cs3)sc2c1`: the binding response (% of control) is 82% (inactive).

As to `O=C(NC(Cc1c[nH]c2ccccc12)C(=O)O)/C(=C/c1ccco1)NC(=O)c1ccccc1` (centres undefined), the binding response (% of control) is 101% (inactive). To `Cn1nnc2cc(C(=O)NCCC3=CCCCC3)ccc21` belongs 99% (inactive); to `CCOC(=O)CC1C(=O)NCCN1c1nc2c(C)cccn2c(=O)c1/C=C1\SC(=S)N(C(C)CC)C1=O` (centres undefined), 93% (inactive). In the case of `CC(C)(C)c1nnc(NC(=O)C2c3ccccc3Oc3ccccc32)s1`, the binding response (% of control) is 45% [inhibitor] (active).

Consider `Cc1ccc(N2C(=O)CC(N3CCSCC3)C2=O)c(C)c1` (centres undefined), for which the binding response (% of control) is 55% [inhibitor] (active). With `COc1ccc(CCN(C)C(=O)C23CC4CC(CC(Cl)(C4)C2)C3)cc1OC`, the binding response (% of control) is 102% (inactive). To `CC1CCC(NC(=O)c2ccc(N3CCCC3=O)cc2)CC1` (centres undefined) belongs 104% (inactive); to `COc1ccc(-c2csc(Nc3ccc(O)cc3)n2)cc1`, 95% (inactive); to `COc1cc(NC(=S)NCc2ccco2)c(OC)cc1Cl`, 71% [inhibitor] (active). Take `Cc1ccc(CSc2nsc(C)c2C#N)cc1`: the binding response (% of control) was 103% (inactive). In the case of `Cc1ccc(C(=O)N2CCC(n3nccc3NC(=O)Nc3cccc(F)c3)CC2)cn1`, the binding response (% of control) is 96% (inactive).

For the compound `CN1C(=O)/C(=C\c2ccc(-c3ccccc3)o2)SC1=S`, the binding response (% of control) was 46% [inhibitor] (active). For the compound `Cn1c2ccccc2c(=O)c2c(=O)n(Cc3ccco3)c(COc3ccccc3)nc21`, the binding response (% of control) is 130% (active). For `c1ccc(-c2cnc(CN3CCN(c4ccccc4)CC3)o2)cc1` the value was 101% (inactive); for `COc1cccc(NC(=O)CCc2nnc3ccc(N4CCC(C)CC4)nn23)c1`, 98% (inactive). For `CCOCCCN(C)C1CCN(C(=O)c2oc3ccccc3c2NC(=O)Cc2cccc([N+](=O)[O-])c2)CC1` the value was 99% (inactive). For `COc1ccc(/C=C/C(=O)OCC(=O)Nc2cccc(Oc3ccccc3)c2)c(OC)c1`, the binding response (% of control) is 106% (inactive). To `COc1ccccc1N=Cc1c(O)c2ccccc2oc1=O` belongs 121% (inactive); to `C/C(=N\NC(=O)CNc1cccc2ccccc12)c1ccc(Br)s1`, 103% (inactive); to `Cc1nnc(SCC(=O)Nc2ccc(S(=O)(=O)Nc3ccc(Cl)nn3)cc2)s1`, 99% (inactive).

For the compound `Cc1ccccc1C(=O)NNC(=O)CN1C(=O)c2ccccc2C1=O`, the binding response (% of control) was 135% (active). On to `Fc1ccccc1COc1cccc2cccnc12`, for which the binding response (% of control) is 105% (inactive).
